{"source": "ChEMBL document CHEMBL3988442", "about": "“University of Dundee, Small-Polar-MMV Screening Library” (2021)", "note": "Screen size: about 69,000 compounds; about 950 (1.4%) showed an effect of 50% or more. For the sample, strong results were picked, then their nearest neighbours and some compounds at random."}
{"system": "Mycobacterium tuberculosis", "assay": "Cornell M. t heat shock assay; note: in the data most compounds retested in dose-response had high values", "type": "functional, organism-based", "design": "dose or concentration left out as unconfirmed", "units": {"Percent Effect": "%"}}
{"smiles": "c1cnn(CC2CCCCN2c2ncnc3ccsc23)c1", "note": "(centres undefined)", "Percent Effect": -40.74}
{"smiles": "CC(C)N1CCc2c(C(=O)N3CCOCC3)nn(C)c2C1.O=C(O)C(F)(F)F", "Percent Effect": 1.567}
{"smiles": "Cn1nccc1-c1nnn2c1COCC(CNCC1CC1)C2.O=C(O)C(F)(F)F.O=C(O)C(F)(F)F", "note": "(centres undefined)", "Percent Effect": 30.33}
{"smiles": "CC(C)Oc1ccc(C(=O)Cn2cnnc2[S+](C)[O-])cc1", "note": "(centres undefined)", "Percent Effect": 17.53}
{"smiles": "CN(Cc1n[nH]c2c1CCCC2)c1nc(C2CC2)nc2c1CCNCC2", "Percent Effect": 1.399}
{"smiles": "O=C(CN1CC(c2nc(C3CC3)no2)C1)NCc1ccc(F)cc1.O=C(O)C(=O)O", "Percent Effect": -19.44}
{"smiles": "COc1ccc(CNC(C)c2cccc(Br)c2)c(OC)c1OC.Cl", "note": "(centres undefined)", "Percent Effect": -10.84}
{"smiles": "CN(C)c1nc2c(c(N3CCc4ccccc4C3)n1)CCNC2", "Percent Effect": 101.7}
{"smiles": "CCC1CN(C(=O)c2cccc(O)c2)CCC(=O)N1Cc1ccccc1", "note": "(centres undefined)", "Percent Effect": 3.275}
{"smiles": "Cc1ccc(NCc2ccc(C#N)cc2)c(CN(C)C)c1", "Percent Effect": -24.71}
{"smiles": "CCc1[nH]c2c(CNc3cncc(C(=O)OC)n3)cc(C)cc2c1C", "Percent Effect": 0.7071}
{"smiles": "COc1ccc(CN2CCC3(CC(=O)N(c4cncnc4)C3)C2)cc1.O=C(O)C(F)(F)F", "note": "(centres undefined)", "Percent Effect": -12.31}
{"smiles": "CCNc1ncc(C(=O)N2CCOC(CCCC(C)C)C2)cn1", "note": "(centres undefined)", "Percent Effect": 101.8}
{"smiles": "Cl.Cl.c1ccc2c(c1)C(NC1CCCC1)CC21CCNCC1", "note": "(centres undefined)", "Percent Effect": -6.748}
{"smiles": "CS(=O)(=O)Cc1ccc(Cl)cc1NCc1cccc(F)c1F", "Percent Effect": 57.79}
{"smiles": "Nc1nccc(C2CCCN2CCc2ccccc2)n1", "note": "(centres undefined)", "Percent Effect": 10.92}
{"smiles": "O=C(NCCC1=CCCCC1)c1cc(-c2ccc(O)cc2)n[nH]1", "Percent Effect": 57.62}
{"smiles": "CCc1ccc(CN(C)Cc2nc(COc3ccccc3)no2)nc1", "Percent Effect": 62.03}
{"smiles": "O=C(CN1C[C@H]2CC[C@@H]1CN(Cc1ccccn1)C2)Nc1ccccc1", "Percent Effect": 12.62}
{"smiles": "c1ccc2sc(N3CCCN(c4ncnc5c4CCNC5)CC3)nc2c1", "Percent Effect": 53.45}
{"smiles": "CCCc1nc(N2CCCN3CCC[C@H]3C2)c2cnn(C)c2n1", "Percent Effect": -9.904}
{"smiles": "CC(C)c1nc2c(n1C)CCN(Cc1nc(-c3ccoc3)no1)C2", "Percent Effect": -1.716}
{"smiles": "CN1C(=O)CC(N(C)Cc2nc3ccccc3c(=O)[nH]2)C1=O", "note": "(centres undefined)", "Percent Effect": 15.14}
{"smiles": "CCOc1cccc2c1OCC(=O)N(c1ccc3c(c1)OCCO3)C2", "Percent Effect": 11.44}
{"smiles": "CCN1Cc2cc(OC)ccc2N(CC(C)(C)O)CCC1=O", "Percent Effect": -11.62}
{"smiles": "CCCn1ncc(-c2ccnc(NC3CC(C)(C)NC(C)(C)C3)n2)c1C", "Percent Effect": -32.44}
{"smiles": "Cc1c(C(=O)NC2=NCCS2)cnn1-c1ccc(Br)cc1", "Percent Effect": 23.54}
{"smiles": "CCOCc1cnc2n1CCN(C(=O)c1ccccc1)C2C", "note": "(centres undefined)", "Percent Effect": 53.26}
{"smiles": "Cc1cnn(CCNCc2csc(C)n2)c1", "Percent Effect": 4.294}
{"smiles": "CN(C)CCN1CCCC12CCCN(C(=O)c1cccnc1)C2.O=C(O)C(F)(F)F.O=C(O)C(F)(F)F", "note": "(centres undefined)", "Percent Effect": -7.014}
{"smiles": "O[C@@H]1CN(Cc2cccnc2)C[C@H]1Oc1ccccc1", "Percent Effect": -6.962}
{"smiles": "Cn1ccnc1C(NCc1csc(Br)c1)c1ccccc1", "note": "(centres undefined)", "Percent Effect": 103.5}
{"smiles": "O=C(CC1CC1)N1CC[C@H]2[C@@H]1CCC(=O)N2c1cccnc1.O=C(O)C(F)(F)F", "Percent Effect": -6.311}
{"smiles": "Cc1cc(C)n(C2CCN(Cc3nc4ccccc4n3C)CC2)n1", "Percent Effect": -15.39}
{"smiles": "CS(=O)(=O)N1CCCC(c2nc(-c3ccccc3)c[nH]2)C1", "note": "(centres undefined)", "Percent Effect": -20.18}
{"smiles": "COCC1CN(c2ccncn2)Cc2cnn(CC3CCCC3)c21.O=C(O)C(F)(F)F.O=C(O)C(F)(F)F", "note": "(centres undefined)", "Percent Effect": 3.159}
{"smiles": "Cc1csc(CN(C)C2CCN(c3sccc3C#N)C2=O)n1", "note": "(centres undefined)", "Percent Effect": -26.99}
{"smiles": "Cc1ncsc1C(=O)N1CCCCC1c1cc2nc(C)c(C)c(O)n2n1", "note": "(centres undefined)", "Percent Effect": -18.91}
{"smiles": "CCCS(=O)(=O)N1CC(=O)N(Cc2cccc(OC)c2OC)CC(O)C1", "note": "(centres undefined)", "Percent Effect": 3.552}
{"smiles": "Cl.Nc1ncc(-c2csc(NC(=O)C[C@H]3COCCN3)n2)cn1", "Percent Effect": -19.35}
{"smiles": "Cc1noc(C)c1CCC(=O)N1CCN(CCn2cncn2)CC1", "Percent Effect": 78.74}
{"smiles": "CNC(=O)C1Cn2ccnc2C2(CCN(Cc3cccs3)CC2)O1.O=C(O)C(F)(F)F.O=C(O)C(F)(F)F", "note": "(centres undefined)", "Percent Effect": -16.91}
{"smiles": "CC(C)N(C)Cc1cncc2c1CCN(CC1CC1)C2.Cl.Cl.Cl", "Percent Effect": 9.593}
{"smiles": "Cc1cccc(CN2CCc3onc(Cn4cccc4)c3C2)n1.O=C(O)C(F)(F)F", "Percent Effect": 14.85}
{"smiles": "CCC(CNC(=O)c1ccc(=O)[nH]n1)N1CCc2ccccc2C1", "note": "(centres undefined)", "Percent Effect": -4.669}
{"smiles": "c1nc(N2CCOC(Cn3cncn3)C2)c2sccc2n1", "note": "(centres undefined)", "Percent Effect": -23.67}
{"smiles": "O=C(O)C(F)(F)F.O=C(O)C(F)(F)F.O=C(O)C(F)(F)F.O=C1NC2(CCN(Cc3cccnc3)CC2)CC1c1cccnc1", "note": "(centres undefined)", "Percent Effect": -25.56}
{"smiles": "CCc1nc(CN2CCCN(C(=O)c3cn[nH]c3CC)CC2)cs1", "Percent Effect": 52.06}
{"smiles": "Cn1nnc2c1C(COCc1ccccn1)CN(Cc1ccoc1)C2.O=C(O)C(F)(F)F.O=C(O)C(F)(F)F", "note": "(centres undefined)", "Percent Effect": -16.51}
{"smiles": "Cc1cccc(CN2CCC3(CC2)NC(=O)CC3c2ccccc2)n1.O=C(O)C(F)(F)F", "note": "(centres undefined)", "Percent Effect": -4.61}
{"smiles": "CCC1(CC)Cc2ccccc2-c2nc(CN(C)C)nc(O)c21", "Percent Effect": 51.81}
{"smiles": "O=C(CN1CC(c2nc(-c3ccco3)no2)C1)NCCc1ccccc1.O=C(O)C(=O)O", "Percent Effect": -7.325}
{"smiles": "CCNC(=O)c1cn2cc(-c3ccccc3Cl)n(CC3CC3)c(=O)c2n1", "Percent Effect": 99.63}
{"smiles": "Cc1ccc(C(C)NC(=O)Cc2c(C)nc3cc(=O)[nH]n3c2C)s1", "note": "(centres undefined)", "Percent Effect": 66.66}
{"smiles": "c1ccc2nc(N3CCOC(Cn4cccn4)C3)cnc2c1", "note": "(centres undefined)", "Percent Effect": -17.06}
{"smiles": "COCCN1CC[C@H]2OCC[C@@H](C(=O)N3CCCO3)[C@H]2C1.O=C(O)C(F)(F)F", "Percent Effect": -19.22}
{"smiles": "Cc1nc(CNCC2CCCN2c2cccnn2)oc1C", "note": "(centres undefined)", "Percent Effect": -4.447}
{"smiles": "COCCN1CCOCC12CCN(C(=O)c1cccnc1)CC2.O=C(O)C(F)(F)F", "Percent Effect": -43.19}
{"smiles": "Cn1cnc(S(=O)(=O)N2CC3(CCN(Cc4ccncc4)C3)C2)c1.O=C(O)C(F)(F)F.O=C(O)C(F)(F)F.O=C(O)C(F)(F)F", "Percent Effect": 36.02}
{"smiles": "COCC(=O)NC1CC2(CCN(CCN(C)C)CC2)c2ccccc21", "note": "(centres undefined)", "Percent Effect": 10.28}
{"smiles": "COc1ccccc1C(=O)N1CC(=O)N(Cc2ccco2)CC(O)C1", "note": "(centres undefined)", "Percent Effect": 54.55}
{"smiles": "Clc1cccc(N2CCC(NCc3cc[nH]n3)C2)c1", "note": "(centres undefined)", "Percent Effect": -2.653}
{"smiles": "CN1C(=O)CCC12CCN(c1ccc(C#N)cn1)CC2.O=C(O)C(F)(F)F", "Percent Effect": 8.745}
{"smiles": "Cn1cnc2c1CCN(Cc1csc(-c3ccccc3F)n1)C2", "Percent Effect": 47.56}
{"smiles": "Cc1cc2cc(C(=O)N3CC[C@H](O)[C@]4(CCCO4)C3)ccc2o1", "Percent Effect": -15.2}
{"smiles": "CN1CCCN(C(=O)c2ccnn2-c2ccc3ccccn23)CC1.O=C(O)C(F)(F)F", "Percent Effect": -45.73}
{"smiles": "CN1C(=O)CC(c2cnn(C)c2)C12CCN(C(=O)c1ccncc1)CC2.O=C(O)C(F)(F)F", "note": "(centres undefined)", "Percent Effect": -21.56}
{"smiles": "Cc1ccc(N2CCC3(CCN(C(=O)c4ccccn4)CC3)CC2)nn1.O=C(O)C(F)(F)F.O=C(O)C(F)(F)F", "Percent Effect": -19.27}
{"smiles": "CCN1CC(O)CN(C(=O)c2ccc(SC)cc2)CC1=O", "note": "(centres undefined)", "Percent Effect": 25.41}
{"smiles": "Cl.NC(=O)COc1ccc(CNCc2cc(F)cc(F)c2)cc1", "Percent Effect": -21.98}
{"smiles": "Cl.Cl.O=C(NCc1cncc2c1CCN(CC1CCOC1)C2)c1ccco1", "note": "(centres undefined)", "Percent Effect": 5.54}
{"smiles": "Cc1ccc(C(=O)Nc2ccc(N3CCC(O)CC3)c(C#N)c2)s1", "Percent Effect": 25.13}
{"smiles": "Cc1cnn(CC2CCCN2Cc2nc3ccccc3n2C)c1", "note": "(centres undefined)", "Percent Effect": 101.1}
{"smiles": "CN(C)C(=O)COCC1CN(Cc2cccs2)Cc2ncn(C)c21.O=C(O)C(F)(F)F.O=C(O)C(F)(F)F", "note": "(centres undefined)", "Percent Effect": -34.33}
{"smiles": "Cc1nc(Nc2nnc(C)s2)cc(C2CCCN2C2CCCC2)n1", "note": "(centres undefined)", "Percent Effect": -11.05}
{"smiles": "Cc1cc(NCc2cc(C)oc2C(F)(F)F)n2nc(C)cc2n1", "Percent Effect": 56.47}
{"smiles": "Cc1ccc(NC(=O)NC(C)Cn2cccn2)cc1", "note": "(centres undefined)", "Percent Effect": 0.5452}
{"smiles": "CN(C)c1ccnc(C2CCCN2)n1.Cl", "note": "(centres undefined)", "Percent Effect": -9.101}
{"smiles": "N#Cc1ccc(C(=O)NCCCNc2ccc(C(F)(F)F)cn2)cc1", "Percent Effect": 28.89}
{"smiles": "Cl.Clc1cccc(N[C@H]2CCCN[C@H]2Cc2ccccc2)c1", "Percent Effect": 104.4}
{"smiles": "CN1CCN([C@@H]2CCN(CC3=Cc4cc(Cl)ccc4OC3)C[C@H]2O)CC1", "Percent Effect": -1.479}
{"smiles": "O=C(O)C(F)(F)F.O=C(c1cccc(F)c1)N1C[C@H]2CN(Cc3ccccn3)C[C@H]2C1", "Percent Effect": -10.41}
{"smiles": "Cc1ccc(CN2C[C@@H]3C[C@H](C(=O)NCC4CC4)N(C)[C@@H]3C2)o1.O=C(O)C(F)(F)F.O=C(O)C(F)(F)F", "Percent Effect": -27.97}
{"smiles": "Cc1nc(CN2CCOC(Cn3cccn3)C2)no1", "note": "(centres undefined)", "Percent Effect": -15.93}
{"smiles": "CN(Cc1noc(C2CC2)n1)C1CCN(CCc2cccs2)C1", "note": "(centres undefined)", "Percent Effect": 12.6}
{"smiles": "COc1ccc(CN(C(=O)C2CCOCC2)c2ccncc2)cc1", "Percent Effect": -4.775}
{"smiles": "N#Cc1cc(NC(=O)c2ccsc2)ccc1N1CCC(O)CC1", "Percent Effect": 11.62}
{"smiles": "Cc1cc(NCCCC(F)(F)F)n2nc(C)cc2n1", "Percent Effect": 87.73}
{"smiles": "Cc1ccc2nc(C3CCN(CC4CC4)CC3)nn2c1.O=C(O)C(F)(F)F", "Percent Effect": -35.41}
{"smiles": "CN(C)c1nc2c(c(N(C)Cc3n[nH]c4c3CCCCC4)n1)CCNC2", "Percent Effect": 76.86}
{"smiles": "Cc1[nH]c2ccc(Cl)cc2c1CCNc1ncnc2c1CCNC2", "Percent Effect": 96.99}
{"smiles": "Cc1cccnc1CN1CCN(c2noc(-c3ccccc3)n2)CC1", "Percent Effect": 100.3}
{"smiles": "O=C1NCCCCC1NC(=O)N1CCCc2cc(F)ccc21", "note": "(centres undefined)", "Percent Effect": -1.562}
{"smiles": "COc1ccc(CNC(C)Cn2cccn2)cc1OC", "note": "(centres undefined)", "Percent Effect": -13.02}
